aSyn UTR act: Activators working through SNCA 5'UTR binding (MLPCN). alpha-synuclein 5'UTR reporter, activators screen. activity score, % (tested at 7.5 µM), hits read low. 300,000 compounds, 7.1% hits; in the data active = activity score below about -60%
Numbers without * were called inactive. The list is a sample of the results.

SMILES	aSyn UTR act
C=CCN(c1ccc(C(=O)NCCc2ccccc2)cc1)S(C)(=O)=O	-109*
C(=C\c1ccccc1)/C=N/Nc1nc2ccccc2s1	-191*
O=C(Nc1ccc2nc(-c3ccco3)c(-c3ccco3)nc2c1)NC1CC1	-65*
Cc1occc1C(=O)NNC(=S)Nc1ccccc1	-88*
CCOC(=O)c1sc(NC(=O)c2ccccc2)cc1C	-181*
CCOC(=O)c1cccc(NC(=O)/C=C/c2ccc3c(c2)OCO3)c1	106
C/C(N)=C(/C#N)C(=O)CSc1nnc(Nc2ccccc2)s1	-125*
O=C(N1CCOCC1)N1CCN(c2nc(-c3ccccc3)cs2)CC1	-77*
N#CC1=C(N)Oc2c(ccc3ccccc23)C1c1cccs1 (configuration not stated)	110
CN(C(=O)COC(=O)c1cc(-c2ccc(Cl)s2)nc2ccccc12)C1CCS(=O)(=O)C1 (configuration not stated)	-82*
NC(=O)c1sc2nc(-c3ccco3)ccc2c1N	-62*
c1ccc2oc(-c3ccc4nc[nH]c4c3)nc2c1	-135*
CC(=O)c1ccc(NC(=S)NC(=O)/C=C/c2ccco2)cc1	-101*
O=C(NC(=O)c1ccccc1)Nc1ccccn1	64
CCOC(=O)c1sc2nc(NC(=O)C(C)(C)C)sc2c1C	-135*
Cn1c(O)c(C2=c3ccccc3=NC2=O)sc1=Nc1ccc(Cl)cc1	-93*
N#C/C(=C\c1ccc([N+](=O)[O-])cc1)c1ccccn1	-121*
OC1CCN(Cc2ccc(OCc3ccccc3)cc2)CC1	-70*
CCc1ccccc1NC(=O)c1ccc([N+](=O)[O-])s1	-68*
NC1=NN=C(c2ccc3c(c2)OCCO3)CS1	57
Cc1cc(NS(=O)(=O)c2ccc(NC(=O)c3cc4c(=O)n5ccccc5nc4s3)cc2)nc(C)n1	-79*
O=C(NCc1ccco1)c1cc(-c2ccc(F)cc2)on1	-198*
Cc1ccc2c(c1)cc1c(=O)[nH]ncn12	-67*
Cc1cc(OCc2cccc(Cl)c2)c(C)cc1CN1CCOCC1	-65*
Cc1ccc(NC(=O)c2cnccn2)cc1C	-72*
SMILES	aSyn UTR act
COc1cc2c(cc1OC)CN(c1ccc(F)cc1[N+](=O)[O-])CC2	-79*
Cc1cc(NC(=O)CSc2nc3ccccc3cc2C#N)no1	-158*
C=CCn1cccc(C(=O)Nc2ccc(C)c(Cl)c2)c1=O	-140*
Cc1nc2ccccc2n1/N=C/c1ccc([N+](=O)[O-])o1	-172*
O=c1c2ccccc2nnn1CSc1ccc2c(c1)OCCO2	-145*
COc1cccc(-c2cc(C(=O)NCc3ccco3)no2)c1	-97*
CCc1ccc(CNC(=O)Cc2ccc(NC(=O)C3=C(C)OCCS3)cc2)cc1	66
Cc1nc2cc(NC(=O)C3COc4ccccc4O3)ccc2s1 (configuration not stated)	-141*
CCNC(=O)c1ccc(CSc2nc3ccccc3s2)cc1	-65*
CCOC(=O)c1nn(-c2ccc(Cl)cc2)cc1O	-124*
Cn1c(C(=O)N2COCC2(C)C)cc2c(=O)n3ccccc3nc21	-81*
NC(=O)N/N=C/c1ccc2cccc(OCc3ccccc3)c2n1	60
Cn1c(=O)oc2cc(S(=O)(=O)CCC(=O)Nc3ccccc3)ccc21	-64*
CSc1ncccc1C(=O)OCc1ccccc1F	-62*
COc1cc(OC)cc(C(=O)O/N=C(\N)c2cccc(C)c2)c1	-81*
Cc1cc(NC(=O)OC2CCCCC2)ccc1[N+](=O)[O-]	-190*
Cc1ccc(NC(=O)CSc2ccc(C(N)=O)cc2[N+](=O)[O-])cc1	-67*
O=C(CSc1nnc2ccc3ccccc3n12)N1CCOCC1	-94*
COc1ccc(NC(=O)COc2ccc(/C=N/n3c(C)nnc3C)cc2OC)cc1	-91*
O=C(Nc1ccc2nc(-c3ccccc3)[nH]c2c1)c1ccco1	-205*
Cc1ccc(C(=O)Nc2nccs2)s1	-87*
O=C(c1cc(-c2cccc(Cl)c2)on1)N1CCOCC1	-171*
Cc1ccccc1C(=O)N/N=C/c1ccccn1	-80*
COc1cc(-c2noc(C)c2/C=C/c2ccc(N)cc2)cc(OC)c1OC	104
O=C(NCCc1c[nH]c2ccccc12)C(=O)Nc1ccccc1	-65*
SMILES	aSyn UTR act
CC(=O)c1cc(C#N)c(SCC(=O)OC(C)(C)C)nc1C	-116*
Cc1ccc(-n2nnnc2SCC(=O)NC(=O)Nc2ccc3c(c2)OCCO3)cc1	-160*
CC1CCN(Cc2c(C(=O)N/N=C/c3ccccc3O)nnn2-c2nonc2N)CC1	65
Fc1ccc(-c2nc3ccccc3[nH]2)cc1	-96*
CCCCc1c(C)nn(-c2nnc3c4ccccc4n(C)c3n2)c1C	-96*
N#Cc1nc(-c2ccc(Cl)cc2)oc1NCc1ccco1	-108*
O=C(Nc1ccc2cn[nH]c2c1)c1ccccc1F	-224*
Cc1ccc(NC(=O)COc2ccc(C3SCCS3)cc2)cc1	-69*
O=[N+]([O-])c1ccc(O)c(/C=N/Nc2ccccc2Cl)c1	-85*

Screens from PubChem.
